# Measured values reported in PubChem BioAssay (NCATS).
# Inconclusive results are not listed. A call without a number means that no potency is given here. Calls of active or inactive are those of the source. The call rests on the fitted dose curve; in most records, active means well fitted curve in the direction sought with a large enough effect; inconclusive means small, poorly fitted or top-dose-only effect, or another doubt; inactive means no such curve, though single readings can be large; an effect the other way counts as inactive or inconclusive.
# Legend:
# [1] = biological target: Glutathione peroxidase 1 (Homo sapiens) (UniProt P07203); experiment: Primary qHTS Assay for Inhibitors of Recombinant Selenoprotein Glutathione Peroxidase 1 (GPX1) (AID 1845191); further: nearly all actives have a fitted effect of over 65% in size; further: potency means the concentration at half of the fitted maximal effect
# Summary of the method: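 GPX1 10 nM, GR 100 nM, GSH 1 mM, NADPH 0.5 mM, CHP 0.5 mM (final). 30-min cpd preincubation, RT. Ex340/Em450 read t=0, t=15 min.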
# [2] = biological target: Metallo-beta-lactamase type 2 (Klebsiella pneumoniae) (UniProt C7C422); experiment: qHTS to identify inhibitors of the New Delhi Metallo-beta-lactamase (NDM): assay validation screen against the NCATS LOPAC Collection (AID 1794843)
# Summary of the method: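 Absorbance at 485 nm from nitrocefin turnover (50 uM solution added), read at plateau, gives the read-out. Compounds in DMSO were incubated first with 2 nM final NDM-1 in pH 7.0 HEPES buffer containing 1 uM ZnSO4 and 0.01% Tween20.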
# [3] = biological target: Phospholipid hydroperoxide glutathione peroxidase GPX4 (Homo sapiens) (UniProt P36969); experiment: Primary qHTS Assay for Inhibitors of Recombinant Selenoprotein Glutathione Peroxidase 4 (GPX4) (AID 1845192); further: nearly all actives have a fitted effect of over 65% in size
# Summary of the method: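 qHTS, GR-coupled: GPX4 200 nM + cpd 30 min RT → GSH 1 mM, NADPH 0.5 mM, GR 100 nM → CHP 0.5 mM start; fluor 340/450 at t0 and t15 min; no-enzyme wells as control.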
# [4] = Quantitative High-Throughput drug screen in 47 multiple myeloma cell lines against the NCATS MIPE library collection: FR4_PLB cell viability assay (AID 1918924; further: nearly all actives have a fitted effect of over 35% in size; further: potency means the concentration at half of the fitted maximal effect)
# Summary of the method: (§1)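 qHTS of the MIPE 4.0 collection: 500 myeloma cells/well, 48 h drug exposure at 37C in 5% CO2, then CellTiter-Glo for 5 min at room temperature before luminescence reading.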
# [5] = Quantitative High-Throughput drug screen in 47 multiple myeloma cell lines against the NCATS MIPE library collection: Delta47_JCRB cell viability assay (AID 1918925; further: nearly all actives have a fitted effect of over 45% in size; further: potency means the concentration at half of the fitted maximal effect)
# Summary of the method: (§2)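 Inhibition of cell viability is measured here. Each line was plated at 500 cells per well, treated with MIPE 4.0 drugs, kept 48 hours at 37C, then assayed for ATP content by CellTiter-Glo luminescence.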
# [6] = Quantitative High-Throughput drug screen in 47 multiple myeloma cell lines against the NCATS MIPE library collection: EJM_DSMZ cell viability assay (AID 1918926; further: nearly all actives have a fitted effect of over 30% in size; further: potency means the concentration at half of the fitted maximal effect)
# Summary of the method: as §2
# [7] = Quantitative High-Throughput drug screen in 47 multiple myeloma cell lines against the NCATS MIPE library collection: ARP1_JJKsccF8 cell viability assay (AID 1918928; further: nearly all actives have a fitted effect of over 40% in size; further: potency means the concentration at half of the fitted maximal effect)
# Summary of the method: (§3)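 CellTiter-Glo luminescence after 48 h exposure gives viability, scaled between DMSO-only (100%) and media-only (0%) controls. Library compounds are pinned onto 500 myeloma cells per well, incubated at 37C with 5% CO2.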
# [8] = Quantitative High-Throughput drug screen in 47 multiple myeloma cell lines against the NCATS MIPE library collection: Karpas620_DSMZ cell viability assay (AID 1918959); further: nearly all actives have a fitted effect of over 30% in size; further: potency means the concentration at half of the fitted maximal effect
# Summary of the method: as §1
# [9] = Quantitative High-Throughput drug screen in 47 multiple myeloma cell lines against the NCATS MIPE library collection: Karpas417_ECACC cell viability assay (AID 1918961); conditions: Karpas417 myeloma viability, CellTiter-Glo ATP luminescence, 48 h; viability (% of DMSO): at 45.8 µM (top of the series); further: potency means the concentration at half of the fitted maximal effect
# Summary of the method: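 Luminescent ATP measurement with CellTiter-Glo gives viability, scaled between DMSO-only wells (100%) and media-only wells (0%). Cells, 500 per well, faced library compounds for 48 hours at 37C.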
# [10] = Quantitative High-Throughput drug screen in 47 multiple myeloma cell lines against the NCATS MIPE library collection: JIM3_ECACC cell viability assay (AID 1918963; further: nearly all actives have a fitted effect of over 35% in size; further: potency means the concentration at half of the fitted maximal effect)
# Summary of the method: as §1
# [11] = biological target: Luciferin 4-monooxygenase (Photinus pyralis) (UniProt P08659); experiment: Primary firefly luciferase (FLuc) qHTS assay for identification of artifact compounds. (AID 1845220); conditions: outcome: dose series up to 54.1 µM unless noted; further: nearly all actives have a fitted effect of over 60% in size
# Summary of the method: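 qHTS, 15 min compound preincubation with substrate (10 uM luciferin, 10 uM ATP) at RT, then 10 nM FLuc; 5 min; luminescence; % inhibition vs no-enzyme/DMSO controls, 4-parameter Hill fit.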
# [12] = Primary fluorescence-based thiol-reactive (MSTI) qHTS assay for identification of artifact compounds. (AID 1845221);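 further: thiol-reactive compounds lower the probe fluorescence signal; nearly all actives have a fitted effect of over 65% in size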
# Summary of the method: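 First, 4 uM MSTI in 2% DMSO/PBS pH 7.4 was dispensed; next, compounds were added; then plates sat 1 h at room temperature without light. Finally, emission at 598 nm was recorded.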
# [13] = test system: Nanoluciferase (engineered Oplophorus gracilirostris luciferase); experiment: Primary Nanoluciferase (NLuc) qHTS assay for identification of artifact compounds. (AID 1845222)
# Summary of the method: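 Luminescence read-out of secreted NLuc in S16 cell conditioned medium (1:55); compounds tested with 15 min RT preincubation, then Nano-Glo substrate 1:100, 5 min. % inhibition vs no-enzyme and DMSO controls, 4-parameter Hill fit.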
# [14] = Quantitative High-Throughput drug screen in 47 multiple myeloma cell lines against the NCATS MIPE library collection: AMO1_DSMZ cell viability assay (AID 1918927; further: nearly all actives have a fitted effect of over 30% in size; further: potency means the concentration at half of the fitted maximal effect)
# Summary of the method: as §2
# [15] = Quantitative High-Throughput drug screen in 47 multiple myeloma cell lines against the NCATS MIPE library collection: ARD_JJKsccE7 cell viability assay (AID 1918929; further: potency means the concentration at half of the fitted maximal effect)
# Summary of the method: as §2
# [16] = Quantitative High-Throughput drug screen in 47 multiple myeloma cell lines against the NCATS MIPE library collection: KMM1_JCRB cell viability assay (AID 1918960); further: nearly all actives have a fitted effect of over 30% in size; further: potency means the concentration at half of the fitted maximal effect
# Summary of the method: as §3
# [17] = Quantitative High-Throughput drug screen in 47 multiple myeloma cell lines against the NCATS MIPE library collection: JIM1_ECACC cell viability assay (AID 1918964; further: potency means the concentration at half of the fitted maximal effect)
# Summary of the method: as §2
# [18] = Quantitative High-Throughput drug screen in 47 multiple myeloma cell lines against the NCATS MIPE library collection: KHM11_PLB cell viability assay (AID 1918962); further: nearly all actives have a fitted effect of over 35% in size; further: potency means the concentration at half of the fitted maximal effect
# Summary of the method: as §1
# Metallo-beta-lactamase type 2 (Klebsiella pneumoniae), sequence (C7C422 whole entry, looked up): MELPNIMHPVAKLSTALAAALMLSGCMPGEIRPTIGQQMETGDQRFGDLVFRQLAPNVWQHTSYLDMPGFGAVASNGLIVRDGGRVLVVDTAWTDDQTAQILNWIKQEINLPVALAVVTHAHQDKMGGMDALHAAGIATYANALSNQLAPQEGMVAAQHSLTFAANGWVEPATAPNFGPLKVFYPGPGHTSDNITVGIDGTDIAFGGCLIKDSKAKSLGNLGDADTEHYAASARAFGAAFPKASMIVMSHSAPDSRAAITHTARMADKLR
# Phospholipid hydroperoxide glutathione peroxidase GPX4 (Homo sapiens), sequence (P36969 whole entry, looked up): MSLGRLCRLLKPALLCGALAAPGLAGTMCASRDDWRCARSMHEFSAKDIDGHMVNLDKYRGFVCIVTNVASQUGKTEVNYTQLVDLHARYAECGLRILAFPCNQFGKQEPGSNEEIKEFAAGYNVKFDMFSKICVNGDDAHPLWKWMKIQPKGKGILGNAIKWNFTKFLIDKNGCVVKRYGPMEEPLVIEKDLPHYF
# Glutathione peroxidase 1 (Homo sapiens), sequence (P07203 whole entry, looked up): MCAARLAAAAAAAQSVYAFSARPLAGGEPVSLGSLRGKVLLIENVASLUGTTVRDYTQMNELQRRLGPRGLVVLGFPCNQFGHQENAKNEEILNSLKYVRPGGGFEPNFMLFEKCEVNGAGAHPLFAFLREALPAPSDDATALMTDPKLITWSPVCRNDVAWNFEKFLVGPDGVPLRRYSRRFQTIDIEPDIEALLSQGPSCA
structure (smiles),measurement,setting,value
C=CCC1=C(C)C(OC(=O)C2C(C=C(C)C)C2(C)C)CC1=O (stereo not drawn),Potency,[1],inactive
CC1=NN=C(c2ccc(N)cc2)c2cc3c(cc2C1)OCO3,outcome,[2],inactive
same,Potency,[1],inactive
same,Potency,[3],inactive
same,Potency,[4],inactive
same,Potency,[5],inactive
same,Potency,[6],inactive
same,Potency,[7],inactive
same,Potency,[8],20.9 µM (active)
same,Potency,[9],20.9 µM (active)
same,Potency,[10],inactive
CN[C@@H]1C[C@@H](c2ccc(Cl)c(Cl)c2)c2ccccc21,outcome,[2],inactive
same,Potency,[1],inactive
same,Potency,[3],inactive
S=C(NC1CCCCC1)N1CCC(c2cnc[nH]2)CC1,outcome,[2],inactive
same,Potency,[1],inactive
same,outcome,[11],inactive
same,Potency,[12],inactive
same,outcome,[13],inactive
O=C(O)COc1ccccc1,Potency,[1],inactive
same,Potency,[3],inactive
COC(=O)[C@@H](N)CCCN=C(N)N[N+](=O)[O-],outcome,[2],inactive
same,Potency,[1],inactive
same,Potency,[3],inactive
same,Potency,[4],inactive
same,Potency,[5],inactive
same,Potency,[6],inactive
same,Potency,[14],inactive
same,Potency,[7],inactive
same,Potency,[15],inactive
same,Potency,[8],inactive
same,Potency,[16],inactive
same,Potency,[10],inactive
same,Potency,[17],inactive
O=C(O)Cc1cnc[nH]1,Potency,[1],inactive
same,Potency,[3],inactive
S=C(SSC(=S)N1CCCCC1)N1CCCCC1,Potency,[1],12.8 µM (active)
O=C(O)CC[N+](=O)[O-],outcome,[2],inactive
same,Potency,[1],inactive
same,Potency,[3],inactive
NC1CC1c1ccccc1 (stereo not drawn),outcome,[2],inactive
same,Potency,[1],inactive
same,Potency,[3],inactive
same,Potency,[4],inactive
same,Potency,[5],inactive
same,Potency,[6],inactive
same,Potency,[14],inactive
same,Potency,[7],inactive
same,Potency,[15],inactive
same,Potency,[8],inactive
same,Potency,[18],inactive
same,Potency,[10],inactive
COC(=O)c1cncn1C(C)c1ccccc1 (stereo not drawn),Potency,[1],inactive
same,Potency,[3],inactive
CC(C)(C)NC[C@H](O)c1ccc(O)cc1Cl,Potency,[1],inactive
same,Potency,[3],inactive
same,outcome,[11],inactive
same,Potency,[12],inactive
same,outcome,[13],inactive
CC[N+]1(CCOC(=O)C(O)(c2ccccc2)c2ccccc2)CCCCC1,Potency,[1],inactive
same,Potency,[3],inactive
O=[N+]([O-])/N=C1\NCCN1Cc1ccc(Cl)nc1,Potency,[1],inactive
O=C(N[C@H]1CN2CCC1CC2)c1ccc(Cl)cc1,outcome,[2],inactive
same,Potency,[1],inactive
same,outcome,[11],inactive
same,Potency,[12],inactive
same,outcome,[13],inactive
same,Potency,[4],inactive
same,Potency,[6],inactive
same,Potency,[15],inactive
same,Potency,[8],inactive
same,Potency,[18],inactive
same,Potency,[10],inactive
C[C@]12N[C@H](Cc3ccccc31)c1ccccc12,Potency,[1],inactive
c1ccc(CCCN2CCN(CCOC(c3ccccc3)c3ccccc3)CC2)cc1,outcome,[2],inactive
same,Potency,[1],inactive
same,Potency,[3],inactive
same,Potency,[4],23.5 µM (active)
same,Potency,[5],16.6 µM (active)
same,Potency,[15],inactive
same,Potency,[8],inactive
same,Potency,[18],16.6 µM (active)
same,Potency,[10],20.9 µM (active)
CCCCCCCCCCCCCCCC[N+](C)(C)C,Potency,[1],inactive
same,Potency,[3],inactive
C1CCC(NC2CCCCC2)CC1,Potency,[1],inactive
COc1ccc2c(c[n+](C)c3c4cc5c(cc4ccc23)OCO5)c1OC,outcome,[2],inactive
same,Potency,[1],inactive
same,Potency,[3],inactive
same,Potency,[4],4.18 µM (active)
same,Potency,[5],9.35 µM (active)
same,Potency,[6],2.96 µM (active)
same,Potency,[14],6.62 µM (active)
same,Potency,[7],2.96 µM (active)
same,Potency,[15],7.43 µM (active)
same,Potency,[8],5.9 µM (active)
same,Potency,[18],6.62 µM (active)
same,Potency,[10],7.43 µM (active)
same,Potency,[17],4.18 µM (active)
Cc1cc(O)ccc1Cl,Potency,[1],inactive
same,Potency,[3],inactive
O=C(O)C(Cl)Cl,Potency,[1],inactive
CCC(=O)O[C@@H]1C=C2CCC3C(CCC4(C)C3CC[C@@H]4OC(=O)CC)C2CC1 (stereo partly drawn),Potency,[1],inactive
same,Potency,[3],inactive
CC(Cc1ccc(O)cc1)NCC(O)c1cc(O)cc(O)c1 (stereo not drawn),outcome,[2],inactive
same,Potency,[1],inactive
same,Potency,[3],inactive
CCN1C[C@]2(OC(=O)c3ccccc3NC(C)=O)CC[C@H](OC)[C@@]34[C@H]5CC6[C@@H](OC)C[C@](O)(C(C[C@@H]23)[C@@H]14)[C@@]5(O)[C@@H]6OC,Potency,[1],inactive
same,Potency,[3],inactive
same,Potency,[4],inactive
same,Potency,[5],inactive
same,Potency,[6],inactive
same,Potency,[14],inactive
same,Potency,[8],inactive
same,Potency,[16],inactive
same,Potency,[10],inactive
O=S(=O)(CC1CS1)c1ccc(Oc2ccccc2)cc1 (stereo not drawn),Potency,[1],inactive
same,Potency,[3],inactive
same,Potency,[6],20.9 µM (active)
same,Potency,[15],inactive
same,Potency,[9],9.35 µM (active)
same,Potency,[18],14.8 µM (active)
same,Potency,[10],16.6 µM (active)
same,Potency,[17],inactive
O=S(=O)(F)Cc1ccccc1,Potency,[1],inactive
same,Potency,[3],inactive
same,Potency,[4],inactive
same,Potency,[5],2.96 µM (active)
same,Potency,[6],inactive
same,Potency,[14],inactive
same,Potency,[7],inactive
same,Potency,[15],inactive
same,Potency,[8],inactive
same,Potency,[18],9.35 µM (active)
C/C=C(/C)C(=O)O[C@H]1C(C)=C2[C@H]([C@@H]1OC(=O)CCCCCCC)[C@@](C)(OC(C)=O)C[C@H](OC(=O)CCC)[C@@]1(O)[C@H]2OC(=O)[C@@]1(C)O,Potency,[1],inactive
same,outcome,[11],inactive
same,Potency,[12],inactive
same,outcome,[13],inactive
C[C@]12CC[C@H]3[C@@H](CCC4=CC(=O)CC[C@@]43C)[C@H]1CC[C@H]2OC(=O)CCC1CCCC1,Potency,[1],inactive
same,Potency,[3],inactive
same,Potency,[4],inactive
same,Potency,[5],inactive
same,Potency,[6],16.6 µM (active)
same,Potency,[8],inactive
same,Potency,[16],inactive
O=c1cccc2n1CC1CNC[C@H]2C1,Potency,[1],inactive
same,Potency,[3],inactive
same,Potency,[4],inactive
same,Potency,[6],inactive
same,Potency,[14],13.2 µM (active)
same,Potency,[8],13.2 µM (active)
same,Potency,[16],11.8 µM (active)
same,Potency,[18],inactive
same,Potency,[10],inactive
Cc1[nH]nc2ccc(-c3cncc(OC[C@@H](N)Cc4c[nH]c5ccccc45)c3)cc12,Potency,[1],inactive
same,outcome,[11],inactive
same,Potency,[12],inactive
same,outcome,[13],inactive
same,Potency,[4],0.833 µM (active)
same,Potency,[5],0.209 µM (active)
same,Potency,[6],0.935 µM (active)
same,Potency,[14],inactive
same,Potency,[7],3.32 µM (active)
same,Potency,[15],inactive
same,Potency,[8],inactive
same,Potency,[16],inactive
same,Potency,[18],0.132 µM (active)
same,Potency,[10],1.48 µM (active)
